{"source": "PubChem BioAssay (NCI)", "note": "Compounds without any hit were thinned out: in the full panel of roughly 83,000, 20% have a hit.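 Values shown are percent growth following 48 h exposure of cells in 96-well plates to a single concentration of compound; below 10 was considered active.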 Active and inactive are the calls of the source.", "data": [{"system": "HL-60(TB) leukemia", "assay": "NCI-60 one-dose screen, 48 h (100 = growth as untreated, 0 = no growth, -100 = all killed)", "conditions": "10 µM unless noted", "values": [{"smiles": "COc1ccc2[nH]cc(/C=C3/C(=O)Nc4ccc(F)cc43)c2c1", "growth": "96.6% (inactive)"}, {"smiles": "C=C(C)[C@@H]1CC[C@]2(C)CC[C@]3(C)[C@H](CC[C@@H]4[C@@]5(C)CCCNC(C)(C)[C@@H]5CC[C@]43C)[C@@H]12", "growth": "35.7% (inactive)"}, {"smiles": "CCCO/N=C/c1ccccn1", "growth": "94.8% (inactive)"}, {"smiles": "COc1cc(O)c2c(=O)c3c(CC=C(C)C)cc(OC)c(O)c3oc2c1", "growth": "-15.9% (active)"}, {"smiles": "CC(C)(C)CC(C)(C)c1ccc(O)c(Cc2ccc(Cl)cc2Cl)c1", "growth": "-61.6% (active)"}, {"smiles": "CC1CCN(C(=O)CCCl)c2ccccc21", "note": "(stereo not given)", "growth": "112% (inactive)"}, {"smiles": "COc1cc(-c2nn(-c3cccc(NC(=O)Nc4ccc(Cl)c(C(F)(F)F)c4)c3)cc2-c2ccncc2)ccc1Cl", "growth": "-19.8% (active)"}, {"smiles": "Cn1cc(-c2csc(-c3cn(C)c4ccc(Br)cc34)n2)c2cnccc21", "growth": "-58.4% (active)"}, {"smiles": "COc1nc2ccc(C)cc2cc1-c1nc2c(cnn2-c2ccc(Br)cc2)c(=O)[nH]1", "growth": "23.7% (inactive)"}, {"smiles": "CC(C)OC(=O)Nc1cc(F)ccc1F", "growth": "94.7% (inactive)"}, {"smiles": "COCc1cnccc1NC1CCCCCC1", "growth": "86.2% (inactive)"}, {"smiles": "O=[N+]([O-])c1ccccc1/C=N\\NC(=S)N/N=C/c1ccccc1[N+](=O)[O-]", "growth": "9.57% (active)"}, {"smiles": "C=C(C)[C@@H]1CC[C@]2(CN)CC[C@]3(C)[C@H](CC[C@@H]4[C@@]5(C)CCC(=O)NC(C)(C)[C@@H]5CC[C@]43C)[C@@H]12", "growth": "-50.5% (active)"}, {"smiles": "OCCN1CCN(c2cc(-c3cccc(OC(F)(F)F)c3)nc3ccc(N4CCCC4)cc23)CC1", "growth": "62.8% (inactive)"}, {"smiles": "COC(=O)Cc1nc(C#N)c(N(C)C)o1", "growth": "99.5% (inactive)"}, {"smiles": "COc1ccc(-c2ccc(-c3ccc(C(=N)N)cn3)s2)cc1OC", "growth": "94.9% (inactive)"}, {"smiles": "CCN(CC)c1ccc(/C=N/NC(=O)c2ccccc2Nc2ccnc(C(F)(F)F)c2)c(O)c1", "growth": "60% (inactive)"}, {"smiles": "Cc1nc(Nc2ccc(F)c(Cl)c2)sc1C(=O)O", "growth": "11.6% (inactive)"}, {"smiles": "Cc1cccc(NC(=O)c2sc3nc4c(cc3c2N)CN(Cc2ccccc2)CC4)c1C", "growth": "7.62% (active)"}, {"smiles": "COC(=O)[C@]12CC[C@@H](C)[C@H](C)[C@@H]1C1=CC[C@@H]3[C@@]4(C)C(C=O)=C[C@@](C)(COS(C)(=O)=O)[C@@H]4C(=O)C[C@@]3(C)[C@]1(C)CC2", "growth": "31.5% (inactive)"}, {"smiles": "COc1cc(/C=N/NC(=S)NNC(=S)NC2CCCCC2)cc(OC)c1OC", "growth": "104% (inactive)"}, {"smiles": "NS(=O)(=O)c1ccc(-n2nc(-c3ccccc3)ccc2=O)cc1", "growth": "89.9% (inactive)"}, {"smiles": "Cc1nnc2c3nnc(-c4ccc(Cl)cc4)n3c3ccccc3n12", "growth": "101% (inactive)"}, {"smiles": "Cc1ccc2nc(-c3ccc(-n4on4-c4ccc(/C=C/c5ccc(-n6on6-c6ccc(-c7nc8ccc(C)cc8s7)cc6)cc5S(=O)(=O)O)c(S(=O)(=O)O)c4)cc3)sc2c1", "growth": "101% (inactive)"}, {"smiles": "C#Cc1cccc(NC(=O)C2CCCN(C(=O)CCl)C2)c1", "note": "(stereo not given)", "growth": "34% [8.25 µM] (inactive)"}, {"smiles": "Nc1c(C(=O)Nc2ccccc2F)sc2nc3c(cc12)CCCC3", "growth": "15.5% (inactive)"}, {"smiles": "CCOc1nc(-c2ccccc2)cc2c(O)c(C(=O)NCCCO)[nH]c(=O)c12", "growth": "177% (inactive)"}, {"smiles": "CCOC(=O)c1cc(C(=O)c2cc(OC)cc(OC)c2)n2ccc3ccccc3c12", "growth": "103% (inactive)"}, {"smiles": "CC(C)(C)n1cc(-c2ccnc(NCCCNS(=O)(=O)c3ccc(C(F)(F)F)cc3)c2)c(-c2cccc(F)c2)n1", "growth": "94.6% (inactive)"}, {"smiles": "CCCCC(CC)COC(C)=O", "note": "(stereo not given)", "growth": "100% (inactive)"}, {"smiles": "Cc1ccc(C23CCC(=O)N2CCc2cncn23)cc1", "note": "(stereo not given)", "growth": "95.7% (inactive)"}, {"smiles": "CCCCNCC(O)c1cc2c(Cl)cc(Cl)cc2c2cc(C(F)(F)F)ccc12", "note": "(stereo not given)", "growth": "-59.2% (active)"}, {"smiles": "Cc1ccc(C(=O)Nc2cccc(C#Cc3cccc4[nH]nc(N)c34)c2)cc1C(F)(F)F", "growth": "19.2% (inactive)"}, {"smiles": "CC(C)c1nc(N(C)S(C)(=O)=O)nc(-c2ccc(F)cc2)c1/C=C/[C@@H](O)C[C@@H](O)CC(=O)O", "growth": "114% (inactive)"}, {"smiles": "COc1cc(C2CC(=O)Nc3c2c(C)nn3-c2nc3ccccc3[nH]2)cc(OC)c1OC", "note": "(stereo not given)", "growth": "108% (inactive)"}, {"smiles": "CSc1nc2c(c(=O)n1C)N=C1c3ccccc3C(=O)C1C(c1ccccc1)N2", "note": "(stereo not given)", "growth": "84.5% (inactive)"}, {"smiles": "Cc1ccc(-c2nc3c(N=Nc4ccc(S(N)(=O)=O)cc4)c(N)nn3c(N)c2C#N)cc1", "growth": "2.71% (active)"}, {"smiles": "CC(=O)O[C@]1(C)C[C@H](O)[C@]2(O)C=CO[C@H](O[C@@H]3O[C@H](CO)[C@@H](O)[C@H](O)[C@H]3O)[C@@H]21", "growth": "92.5% (inactive)"}, {"smiles": "COC(=O)N[C@@H](C)CNc1nccc(-c2cn(C(C)C)nc2-c2cc(Cl)cc(NS(C)(=O)=O)c2F)n1", "growth": "26.6% (inactive)"}, {"smiles": "O=c1oc2ccccc2cc1-c1csc(N=Nc2c(O)[nH]c3ccc(Br)cc23)n1", "growth": "106% (inactive)"}]}]}
